Measured values taken from PubChem BioAssay (NCATS).
Results filed as inconclusive are left out. Where a call stands in place of a potency, no number is given. The source made the active and inactive calls. Calls come from the whole dose curve; as a rule, active = well fitted cell-killing curve with a large enough effect; inconclusive = small, poorly fitted or top-dose-only effect, or effect the other way; inactive = no such curve, though single readings can be large or run the other way.

What was measured:
[1] = Quantitative High-Throughput drug screen in 47 multiple myeloma cell lines against the NCATS MIPE library collection: EJM_DSMZ cell viability assay (AID 1918926; note: nearly all actives have a fitted effect of over 30% in size; note: potency is the fitted concentration of half-maximal effect)
Procedure, shortened: (§1)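 Approved and investigational drugs from MIPE 4.0 were added by pin tool to 500 cells per well. After 48 hours at 37C, ATP-based CellTiter-Glo luminescence indicated remaining viability.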

[2] = Quantitative High-Throughput drug screen in 47 multiple myeloma cell lines against the NCATS MIPE library collection: ARP1_JJKsccF8 cell viability assay (AID 1918928; note: nearly all actives have a fitted effect of over 40% in size; note: potency is the fitted concentration of half-maximal effect)
Procedure, shortened: (§2)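 Each line was plated at 500 cells/well and treated 48 h with library drugs. Viability came from CellTiter-Glo luminescence relative to DMSO and cell-free medium controls.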

[3] = Quantitative High-Throughput drug screen in 47 multiple myeloma cell lines against the NCATS MIPE library collection: Karpas620_DSMZ cell viability assay (AID 1918959); note: nearly all actives have a fitted effect of over 30% in size; note: potency is the fitted concentration of half-maximal effect
Procedure, shortened: (§3)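 Relative luminescence from CellTiter-Glo served as the viability signal, referenced to DMSO-treated (100%) and cell-free medium (0%) controls. Treatment lasted 48 hours at 37C with 500 cells per well.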

[4] = Quantitative High-Throughput drug screen in 47 multiple myeloma cell lines against the NCATS MIPE library collection: KMM1_JCRB cell viability assay (AID 1918960); note: nearly all actives have a fitted effect of over 30% in size; note: potency is the fitted concentration of half-maximal effect
Procedure, shortened: as §2

[5] = Quantitative High-Throughput drug screen in 47 multiple myeloma cell lines against the NCATS MIPE library collection: Karpas417_ECACC cell viability assay (AID 1918961); details: Karpas417 myeloma viability, CellTiter-Glo ATP luminescence, 48 h; viability (% of DMSO): at 45.8 µM (top of the series); note: potency is the fitted concentration of half-maximal effect
Procedure, shortened: as §3

[6] = Quantitative High-Throughput drug screen in 47 multiple myeloma cell lines against the NCATS MIPE library collection: ARD_JJKsccE7 cell viability assay (AID 1918929; note: potency is the fitted concentration of half-maximal effect)
Procedure, shortened: as §1

[7] = Quantitative High-Throughput drug screen in 47 multiple myeloma cell lines against the NCATS MIPE library collection: Delta47_JCRB cell viability assay (AID 1918925; note: nearly all actives have a fitted effect of over 45% in size; note: potency is the fitted concentration of half-maximal effect)
Procedure, shortened: as §1

[8] = Quantitative High-Throughput drug screen in 47 multiple myeloma cell lines against the NCATS MIPE library collection: AMO1_DSMZ cell viability assay (AID 1918927; note: potency is the fitted concentration of half-maximal effect; nearly all actives have a fitted effect of over 30% in size)
Procedure, shortened: as §1

[9] = Quantitative High-Throughput drug screen in 47 multiple myeloma cell lines against the NCATS MIPE library collection: FR4_PLB cell viability assay (AID 1918924; note: nearly all actives have a fitted effect of over 35% in size)
Procedure, shortened: as §3

**Q.** For `CO[C@@H]1[C@@H](OC(N)=O)[C@@H](O)[C@H](Oc2ccc3c(O)c(NC(=O)c4ccc(O)c(CC=C(C)C)c4)c(=O)oc3c2C)OC1(C)C`, which Potency [1] is on record?
**A.** 5.26 µM (active)

**Q.** And the Potency [2]?
**A.** 0.935 µM (active)

**Q.** Which results are given for `CCOC(=O)c1ccc(C#Cc2ccc3c(c2)C(C)(C)CCS3)nc1`?
**A.** Potency [3]: inactive; Potency [4]: inactive; viability (% of DMSO) [5]: 132% (active)

**Q.** With `CCOC(=O)[C@H](CCc1ccccc1)N[C@H]1CCc2ccccc2N(CC(=O)O)C1=O` as the compound, how does the Potency [1] read?
**A.** 23.5 µM (active)

**Q.** What about the Potency [6] of the same compound?
**A.** 18.7 µM (active)

**Q.** And the Potency [3]?
**A.** 14.8 µM (active)

**Q.** And the Potency [4]?
**A.** 18.7 µM (active)

**Q.** Which Potency [7] does the source give for `CCOc1cc(N)c(Cl)cc1C(=O)NCC1CN(Cc2ccc(F)cc2)CCO1` (centres undefined) here?
**A.** inactive

**Q.** What about the Potency [1] of the same compound?
**A.** inactive

**Q.** And the Potency [3]?
**A.** inactive

**Q.** And the Potency [4]?
**A.** inactive

**Q.** What does the source list for `Cc1ncc([N+](=O)[O-])n1CCO`?
**A.** Potency [7]: inactive; Potency [1]: inactive; Potency [2]: inactive; Potency [3]: inactive; Potency [4]: inactive

**Q.** Which results are given for `CC(C)(C)NC(=O)[C@H]1CC[C@H]2[C@@H]3CC[C@H]4NC(=O)C=C[C@]4(C)[C@H]3CC[C@]12C`?
**A.** Potency [7]: 0.526 µM (active); Potency [8]: 18.7 µM (active)

**Q.** For `O=S(=O)(c1cccc2cnccc12)N1CCCNCC1`, which Potency [4] is on record?
**A.** inactive

**Q.** Which Potency [9] does the source give for `C[C@@H](CN1CC(=O)NC(=O)C1)N1CC(=O)NC(=O)C1` here?
**A.** inactive

**Q.** What about the Potency [4] of the same compound?
**A.** inactive

**Q.** And the Potency [5]?
**A.** 0.0526 µM (active)
